Test results taken from PubChem BioAssay (NCI).
This is part of a sample that, as a whole, favours compounds with a hit. Of some 79,000 tested, about 15% had one in any assay. The source made the active and inactive calls. Cut-off read from the data, not from the text of the source: active = growth inhibition above about 70%; inactive = the rest.

Legend:
[1] = NCI Yeast Anticancer Drug Screen. Data for the rad52 strain (AID 147);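 note: 0% = growth of vehicle-treated control cultures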; conditions: S. cerevisiae rad52 mutant growth inhibition, active compounds read high
Outline: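 Genetically altered yeast (DNA damage repair defect) treated with compound; inhibition calculated relative to vehicle.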

[2] = NCI Yeast Anticancer Drug Screen. Data for the wt1 strain (AID 149);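 note: 0% = growth of vehicle-treated wt1 cultures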; conditions: S. cerevisiae wt1 strain (SPY 50644) growth inhibition, active compounds read high
Outline: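 Compounds are added to wt1 yeast cultures. Growth is then measured. Inhibition is expressed relative to vehicle-treated controls.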

[3] = NCI Yeast Anticancer Drug Screen. Data for the rad50EPP+ strain (AID 151);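 note: 0% = growth of vehicle-treated control cultures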; conditions: S. cerevisiae rad50 mutant strain, active compounds read high
Outline: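 Strain rad50EPP+; compound exposure; % growth inhibition vs vehicle.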

[4] = NCI Yeast Anticancer Drug Screen. Data for the mgt1 strain (AID 153); conditions: S. cerevisiae mgt1 mutant growth inhibition, active compounds read high
Outline: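 Read-out: yeast growth inhibition vs vehicle control. Strain mgt1, drawn from a panel altered in DNA damage repair or cell cycle control.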

[5] = NCI Yeast Anticancer Drug Screen. Data for the rad50 strain (AID 155);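 note: 0% = growth of vehicle-only cultures of the same strain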; conditions: S. cerevisiae rad50 strain growth inhibition, active compounds read high
Outline: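 Inhibition values express reduced yeast growth in compound-treated cultures relative to vehicle-treated controls.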

[6] = NCI Yeast Anticancer Drug Screen. Data for the mec2-1 strain (AID 157); conditions: S. cerevisiae mec2-1 strain, active compounds read high
Outline: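 Cells of the genetically defined mec2-1 yeast strain are incubated with test compound. Inhibition of growth is calculated against vehicle-treated controls.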

[7] = NCI Yeast Anticancer Drug Screen. Data for the sgs1 mgt1 strain (AID 161);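 note: 0% = growth of cultures given vehicle only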; conditions: S. cerevisiae sgs1 mgt1 strain, active compounds read high
Outline: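 Mutant yeast exposed to compound; growth scored against vehicle-only wells.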

[8] = NCI Yeast Anticancer Drug Screen. Data for the CLN2oe strain (AID 163);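 note: 0% = growth of vehicle-only control cultures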; conditions: S. cerevisiae CLN2oe strain, active compounds read high
Outline: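 Strain altered in cell-cycle control, incubated with compound; growth compared to solvent-treated controls.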

[9] = NCI Yeast Anticancer Drug Screen. Data for the cln2 rad14 strain (AID 165);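 note: 0% = growth equal to vehicle treated cultures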; conditions: S. cerevisiae cln2 rad14 strain, active compounds read high
Outline: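 The screen exposed genetically defined yeast (cln2 rad14) to test compounds and scored growth inhibition relative to vehicle-treated controls.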

[10] = NCI Yeast Anticancer Drug Screen. Data for the bub3 strain (AID 167); conditions: S. cerevisiae bub3 mutant strain, active compounds read high
Outline: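 Steps: expose the mutant yeast strain to compound; grow alongside vehicle-treated cultures; measure growth; express inhibition against the vehicle cultures.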

[11] = NCI Yeast Anticancer Drug Screen. Data for the wt2 strain (AID 169);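 note: 0% = growth of vehicle-treated yeast cultures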; conditions: S. cerevisiae wt2 strain growth inhibition, active compounds read high
Outline: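 Steps: yeast strain treated with compound; growth recorded; inhibition calculated relative to cultures given vehicle alone.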

[12] = NCI Yeast Anticancer Drug Screen. Data for the mlh1 strain (AID 171);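 note: 0% = growth of vehicle-treated control cultures of the same strain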; conditions: S. cerevisiae mlh1 strain growth inhibition, active compounds read high
Outline: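 Yeast screen: mutant strain plus compound, growth scored against vehicle control wells.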

[13] = NCI Yeast Anticancer Drug Screen. Data for the sgs1 strain (AID 173);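 note: 0% = growth of vehicle-only control cultures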; conditions: S. cerevisiae sgs1 mutant, active compounds read high
Outline: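 Inhibition of yeast growth served as the measure. The mutant strain was treated with each compound, and growth was normalised to cultures receiving vehicle alone.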

[14] = NCI Yeast Anticancer Drug Screen. Data for the mlh1 rad18 strain (AID 175); conditions: S. cerevisiae mlh1 rad18 strain growth inhibition, active compounds read high
Outline: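 Compound-treated yeast growth, normalised to vehicle controls. Strain bears defined DNA repair mutations.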

[15] = NCI Yeast Anticancer Drug Screen. Data for the rad18 strain (AID 177); conditions: S. cerevisiae rad18 mutant growth inhibition, active compounds read high
Outline: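 Inhibition values reflect reduced yeast growth compared with vehicle-treated controls, using a strain engineered with a DNA damage repair defect.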

[16] = at 5.0 µM (retest, dose inferred, filed as 0.5)
[17] = at 50.0 µM (retest, dose inferred, filed as 5.0)

Measured: growth inhibition

Cc1cc(Cl)ccc1NC(=O)/C(Cl)=C1/Sc2ccccc2NC1=O
inactive: [1]; at 1.2 µM -3% | [1]; at 3.7 µM -3% | [1]; at 11.0 µM -2% | [1]; at 33.0 µM 0% | [1]; at 100.0 µM 27% | [2]; at 1.2 µM -1% | [2]; at 3.7 µM -3% | [2]; at 11.0 µM -4% | [2]; at 33.0 µM -41% | [2]; at 100.0 µM 3% | [3]; at 1.2 µM 1% | [3]; at 3.7 µM 4% | [3]; at 11.0 µM 7% | [3]; at 33.0 µM 8% | [3]; at 100.0 µM 2% | [4]; at 1.2 µM -2% | [4]; at 3.7 µM -1% | [4]; at 11.0 µM -3% | [4]; at 33.0 µM -5% | [4]; at 100.0 µM -2% | [5]; at 1.2 µM 2% | [5]; at 3.7 µM 24% | [5]; [16] 47% | [5]; at 11.0 µM 29% | [5]; at 33.0 µM 3% | [5]; at 100.0 µM 24% | [6]; at 1.2 µM -1% | [6]; at 3.7 µM -5% | [6]; [16] 24% | [6]; at 11.0 µM -6% | [6]; at 33.0 µM -5% | [6]; [17] 62% | [6]; at 50.0 µM 56.9% | [6]; at 100.0 µM 16% | [7]; [16] 36% | [7]; at 50.0 µM 68.5% | [8]; at 1.2 µM -8% | [8]; at 3.7 µM -1% | [8]; at 11.0 µM -6% | [8]; at 33.0 µM -7% | [8]; at 100.0 µM -14% | [9]; [16] 23% | [9]; [17] 57% | [9]; at 50.0 µM -5.3% | [10]; at 1.2 µM -2% | [10]; at 3.7 µM -2% | [10]; [16] 35% | [10]; at 11.0 µM -3% | [10]; at 33.0 µM -4% | [10]; at 50.0 µM 20.2% | [10]; at 100.0 µM 7% | [11]; at 1.2 µM -2% | [11]; at 3.7 µM 7% | [11]; at 11.0 µM -2% | [11]; at 33.0 µM -2% | [11]; at 100.0 µM 2% | [12]; at 1.2 µM -1% | [12]; at 3.7 µM -3% | [12]; at 11.0 µM -3% | [12]; at 33.0 µM -5% | [12]; at 100.0 µM 0% | [13]; at 1.2 µM -1% | [13]; at 3.7 µM 2% | [13]; at 11.0 µM 4% | [13]; at 33.0 µM 7% | [13]; at 100.0 µM 31% | [14]; [16] 35% | [14]; at 50.0 µM 69.2% | [15]; at 1.2 µM 0% | [15]; at 3.7 µM 3% | [15]; at 11.0 µM 4% | [15]; at 33.0 µM 6% | [15]; at 100.0 µM 45%
active: [5]; [17] 82% | [5]; at 50.0 µM 72% | [7]; [17] 91% | [10]; [17] 91% | [14]; [17] 80%
